This is an account of results in PubChem BioAssay.

Experiment [1] can be described thus: HepG2 liver cancer cell viability effects, profiling panel, resazurin fluorescence, 24 h, PK04 Diversity Set (AID 1172). The following applies: higher = more signal. On the technique in general: Alamar Blue is a resazurin reagent that responds to reducing activity.
The nature of experiment [2]: basal S. cerevisiae growth modulation, no modifier, primary screen, OD600, strain BY4716, 24 h, basal condition (AID 1173). The following applies: OD600, 24 h, higher = more signal, called active from +8 up or from −8 down.
Experiment [3] can be described thus: MM1S myeloma cell viability, profiling panel, resazurin fluorescence, basal, 24 h, PK04 Diversity Set (AID 1174).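 Also: MM1S multiple myeloma cell line.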 The following applies: higher = more signal, called active from +8 up or from −8 down.
Experiment [4] deals with Dihydroorotate dehydrogenase (quinone), mitochondrial (Plasmodium falciparum (isolate 3D7)) (UniProt Q08210). As to the kind of experiment: PfDHODH enzyme inhibitors, primary screen, biochemical, C-terminal His tag, absorbance 600 nm (AID 1175).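 Also: recombinant parasite enzyme with a five histidine tag at its C terminus.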 The following applies: DCIP absorbance 600 nm, higher = more signal, called active from +8 up or from −8 down.
A short description of experiment [5]: P. aeruginosa biofilm formation inhibitors, primary screen, strain PAO1, LB-PBS medium, absorbance 600 nm (AID 1176). The following applies: P. aeruginosa PAO1 growth/biofilm, A600, 12 h; higher = more signal.
A short description of experiment [6]: S. cerevisiae RM11-1a growth modifiers, primary screen, strain RM11-1a, OD600, basal, 24 h (AID 1177).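 Also: cultures grown under basal conditions with no added stressor.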 The following applies: OD600, 24 h, higher = more signal, called active from +8 up or from −8 down.
The nature of experiment [7]: E. coli acrAB mutant growth effects, primary screen, E. coli filamentation inducers, strain DRC39, OD650, 24 h (AID 1178).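 Also: growth measured as culture turbidity by optical density at 650 nm.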 The following applies: higher = more signal, called active from +8 up or from −8 down.
The nature of experiment [8]: E. coli acrAB mutant growth effects, primary screen, E. coli filamentation inducers, strain DRC39, OD650, 48 h (AID 1179).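 Also: screen aims at cell division blockers that make cells filament.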 The following applies: E. coli DRC39 delta-acrAB growth, higher = more signal, called active from +8 up or from −8 down.
Experiment [9] is described as follows: RPMI8226 myeloma cell viability, profiling panel, resazurin fluorescence, basal, 24 h, PK04 Diversity Set (AID 1180).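 Also: RPMI8826 multiple myeloma cell line at 5000 cells per well.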 The following applies: higher = more signal.
Experiment [10] has as its target E3 ubiquitin-protein ligase XIAP (Homo sapiens) (UniProt P98170). Kind of experiment: XIAP binders, primary screen, biophysical, small-molecule microarray, fluorescence 635 nm (AID 1181).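 Also: score merges 667 nm emission and signal to noise over triplicate slides.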 The following applies: small-molecule microarray binding, higher = more signal.
Experiment [11] concerns XIP peptide (Xip251-270) binding. As to the kind of experiment: small-molecule binders of XIP peptide, primary screen, biochemical, small-molecule microarray, fluorescence 635/667 nm, 0.1 µg/mL protein (AID 1182). The following applies: fluorescent protein binding, 635 nm, higher = more signal, called active from +8 up or from −8 down.
The next experiment has as its system XIP peptide (Xip251-270). Kind of experiment: small-molecule binders of XIP peptide, primary screen, biochemical, small-molecule microarray, fluorescence 635/667 nm, 0.5 µg/mL protein (AID 1183). The following applies: small-molecule microarray binding, fluorescence 635 nm; higher = more signal.
A short description of experiment [12]: Plasmodium falciparum growth inhibition, primary screen, strain 3D7, DAPI fluorescence, 100 nL (AID 1184).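 Also: parasites grown inside human red blood cells in medium with human serum.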 The following applies: P. falciparum 3D7 growth, 3 d, higher = more signal.
For experiment [13], the target named is Homeobox protein Hox-A13 (Mus musculus) (UniProt Q62424). As to the kind of experiment: inhibitors of HoxA13-DNA binding, primary screen, biochemical, fluorescence polarization, labeled oligonucleotide (AID 1185). The following applies: 15 min, higher = more signal, called active from +8 up or from −8 down. Background: Polarisation of emitted light reports the rotation of a fluorescent probe.

The nature of experiment [14]: inhibitors of hydroxyurea-induced Chk1 phosphorylation, primary screen, imaging, HeLa, phospho-Chk1 antibody, percent positive cells (AID 1186). The following applies: hydroxyurea-induced phospho-Chk1 immunofluorescence imaging, higher = more signal.
A short description of experiment [15]: inhibitors of hydroxyurea-induced Chk1 phosphorylation, primary screen, imaging, HeLa, phospho-Chk1 nuclear intensity (AID 1187). The following applies: hydroxyurea-induced phospho-Chk1 immunofluorescence imaging, higher = more signal.

The source made the active and inactive calls. Unless noted, no rule for the calls is given here.

Sequence of E3 ubiquitin-protein ligase XIAP (Homo sapiens) (P98170 whole entry, looked up): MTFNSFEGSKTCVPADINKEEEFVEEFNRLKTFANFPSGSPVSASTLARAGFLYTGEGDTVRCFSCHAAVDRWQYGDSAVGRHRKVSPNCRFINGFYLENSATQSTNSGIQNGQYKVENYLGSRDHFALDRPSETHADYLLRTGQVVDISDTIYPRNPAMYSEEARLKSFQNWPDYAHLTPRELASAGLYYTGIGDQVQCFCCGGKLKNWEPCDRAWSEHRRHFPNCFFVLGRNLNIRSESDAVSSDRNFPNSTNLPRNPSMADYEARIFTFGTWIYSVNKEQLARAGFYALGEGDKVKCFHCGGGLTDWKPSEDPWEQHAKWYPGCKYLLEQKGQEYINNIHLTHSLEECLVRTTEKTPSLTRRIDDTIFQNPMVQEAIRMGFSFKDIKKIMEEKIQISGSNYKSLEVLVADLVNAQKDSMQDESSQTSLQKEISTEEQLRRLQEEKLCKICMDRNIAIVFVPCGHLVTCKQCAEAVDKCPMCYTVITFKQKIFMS
Sequence of Homeobox protein Hox-A13 (Mus musculus) (Q62424 whole entry, looked up): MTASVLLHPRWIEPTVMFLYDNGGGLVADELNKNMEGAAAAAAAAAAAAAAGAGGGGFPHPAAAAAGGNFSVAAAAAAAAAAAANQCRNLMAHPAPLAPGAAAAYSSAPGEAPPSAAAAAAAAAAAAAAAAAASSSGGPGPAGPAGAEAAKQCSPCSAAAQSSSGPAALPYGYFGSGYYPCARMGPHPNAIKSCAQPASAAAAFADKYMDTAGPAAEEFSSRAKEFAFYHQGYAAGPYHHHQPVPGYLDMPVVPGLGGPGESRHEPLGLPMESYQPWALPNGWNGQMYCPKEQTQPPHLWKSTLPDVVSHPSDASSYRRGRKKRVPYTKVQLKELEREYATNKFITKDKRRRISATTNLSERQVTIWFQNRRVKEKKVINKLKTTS
Sequence of Dihydroorotate dehydrogenase (quinone), mitochondrial (Plasmodium falciparum (isolate 3D7)) (Q08210 whole entry, looked up): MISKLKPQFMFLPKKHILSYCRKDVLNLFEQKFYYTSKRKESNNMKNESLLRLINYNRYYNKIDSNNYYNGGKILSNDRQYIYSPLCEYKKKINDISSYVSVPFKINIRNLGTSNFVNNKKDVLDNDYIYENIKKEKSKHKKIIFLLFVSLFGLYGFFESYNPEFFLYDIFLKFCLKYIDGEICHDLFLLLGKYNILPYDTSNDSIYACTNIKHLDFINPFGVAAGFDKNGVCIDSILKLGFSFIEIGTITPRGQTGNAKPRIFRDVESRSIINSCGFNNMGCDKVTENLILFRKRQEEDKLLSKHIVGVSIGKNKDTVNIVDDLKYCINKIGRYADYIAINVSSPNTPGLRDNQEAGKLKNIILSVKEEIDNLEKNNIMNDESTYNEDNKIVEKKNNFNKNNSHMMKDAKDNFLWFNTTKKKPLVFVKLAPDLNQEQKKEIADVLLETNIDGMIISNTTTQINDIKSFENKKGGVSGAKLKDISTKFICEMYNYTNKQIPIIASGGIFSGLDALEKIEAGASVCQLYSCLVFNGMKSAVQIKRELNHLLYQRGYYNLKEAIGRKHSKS

On to `C[N+](C)(C)CCCCCCNC(=O)[C@@H]1C[C@@H]2C(=O)N[C@@H](Cc3ccccc3)C(=O)N2[C@@H]1c1ccc(O)cc1`, for which the z-score in experiment [1] is 1.17; in experiment [2], -0.471 (inactive); in experiment [3] it was 0.224 (inactive); in experiment [5], 0.615 (inactive); in experiment [6], -0.0653 (inactive); in [7], 0.457 (inactive). For the same compound, the z-score is 0.492 (inactive) in experiment [8]; 0.25 in [9]; -0.324 in [12]; -2.44 (inactive) in [13]; 0.459 (inactive) in experiment [14]; 0.496 (inactive) in experiment [15]. The composite z-score in experiment [4] is -0.77 (inactive); in experiment [10] it was -0.0882; in experiment [11], 1.13 (inactive); in the experiment on XIP peptide (Xip251-270), 0.841.

As for `Cc1ccc(F)cc1S(=O)(=O)N[C@@H]1CCN(Cc2ccc3c(c2)OCO3)C1`, the z-score was -0.622 in experiment [1]; -4.86 (inactive) in experiment [2]; -0.584 (inactive) in experiment [3]; -0.177 (inactive) in [5]; 0.34 (inactive) in experiment [6]; -0.572 (inactive) in [7]. In addition, the z-score in experiment [8] is -2.33 (inactive); in experiment [9] it was 0.224; in experiment [12] it was 0.531; in [13], -3.75 (inactive); in experiment [14], -0.201 (inactive); in experiment [15], -0.271 (inactive). In addition, the composite z-score is 0.171 (inactive) in experiment [4], 0.13 in experiment [10], 0.92 (inactive) in [11] and 0.321 in the experiment with XIP peptide (Xip251-270).

Take `COCCOC(=O)N1C(=O)[C@@]2(c3cc(C#CCCO)ccc31)[C@H](c1ccccc1OCCO)N1[C@H](c3ccccc3)[C@H](c3ccccc3)OC(=O)[C@H]1[C@@H]2C(=O)N1CCc2cc(OC)c(OC)cc2C1`: the z-score in [1] is -0.321; in [2], 1.39 (inactive); in experiment [3], 0.248 (inactive); in experiment [5], 1.26 (inactive); in experiment [6] it was 2 (inactive); in [7], 0.0965 (inactive). In addition, the z-score in experiment [8] was 0.963 (inactive); in experiment [9], 1.19; in [12] it was -1.75; in experiment [13], 0.0237 (inactive); in experiment [14] it was -0.156 (inactive); in experiment [15], 0.0652 (inactive). Besides, the composite z-score in [4] was 0.725 (inactive); in experiment [10], 0.132; in experiment [11], 0.291 (inactive); in the experiment with XIP peptide (Xip251-270) it was 0.816.

Regarding `O=C1O[C@@H](c2ccccc2)[C@@H](c2ccccc2)N2[C@@H](c3ccc(O)cc3)[C@]3(C(=O)Nc4ccc(C#CC5=CCCCC5)cc43)[C@@H](C(=O)N3CCCCCCC3)[C@H]12`, the z-score in [1] is -0.109; in [2], -1.2 (inactive); in [3], 0.158 (inactive); in [5], 1.22 (inactive); in experiment [6], -0.976 (inactive); in experiment [7] it was 0.326 (inactive). Also, the z-score in experiment [8] was -0.199 (inactive); in experiment [9], 0.177; in [12], -1.99; in [13], 4.91 (inactive); in experiment [14], -0.434 (inactive); in [15] it was -0.686 (inactive). In addition, the composite z-score in experiment [4] is -1.81 (inactive); in experiment [10], 0.691; in experiment [11], 1.52 (inactive); in the experiment on XIP peptide (Xip251-270), 0.816.

Take `C=CCC(OC(C)=O)[C@@H]1[C@@H](N(Cc2ccc(-c3cccc(C(F)(F)F)c3)o2)C(=O)Cc2ccc(F)cc2)c2cc(OCCCO)ccc2N1C(=O)c1ccc2ccccc2n1` (some centres undefined): the z-score in experiment [1] was 0.286; in experiment [2] it was 0.441 (inactive); in [3] it was 0.229 (inactive); in experiment [5] it was 0.927 (inactive); in [6], -0.116 (inactive); in experiment [7], -0.36 (inactive). Besides, the z-score in [8] was -0.15 (inactive); in experiment [9] it was -0.128; in experiment [12], 0.587; in [13], -2.08 (inactive); in experiment [14], 0.918 (inactive); in experiment [15], 0.64 (inactive). Besides, the composite z-score in experiment [4] is -0.235 (inactive); in [10], 0.0454; in experiment [11], -0.384 (inactive); in the experiment on XIP peptide (Xip251-270), -0.904.

For `COc1ccc([Si](C)(C)[C@@H]2[C@@H](CC(=O)N(CCO)Cc3ccccc3)O[C@]3(C(=O)N(Cc4ccc(N5CCC5=O)cc4)c4ccccc43)[C@H]2C)cc1`, the z-score in experiment [1] is 0.278; in experiment [2], 0.144 (inactive); in [3], -0.604 (inactive); in [5], 1.2 (inactive); in experiment [6], 0.67 (inactive); in experiment [7] it was 0.505 (inactive). Besides, the z-score is 0.358 (inactive) in [8]; -1.66 in [9]; -0.767 in [12]; -1.08 (inactive) in [13]; 0.366 (inactive) in experiment [14]; 0.971 (inactive) in [15]. For the same compound, the composite z-score is -1.44 (inactive) in experiment [4], -0.0151 in experiment [10], 3.33 (inactive) in experiment [11] and 0.443 in the experiment with XIP peptide (Xip251-270).

For the compound `COc1ccc(CCNC(=O)[C@@H]2c3ccccc3C(=O)N(CC34CC5CC(CC(C5)C3)C4)[C@H]2c2ccc(CO)cc2)cc1`, the z-score in [1] is 0.556; in experiment [2], -0.547 (inactive); in [3], -1.05 (inactive); in experiment [5], 0.565 (inactive); in [6] it was -0.134 (inactive); in experiment [7], 0.517 (inactive). Also, the z-score in [8] is 0.119 (inactive); in experiment [9], 0.618; in [12], -2.14; in [13], -4.4 (inactive); in experiment [14], -0.0198 (inactive); in experiment [15] it was 0.432 (inactive). For the same compound, the composite z-score in experiment [4] is 0.12 (inactive); in [10], 0.399; in experiment [11] it was 1.92 (inactive); in the experiment on XIP peptide (Xip251-270) it was 0.55.

Turning to `NC(=O)NCC#Cc1ccc2c(c1)[C@]1(C(=O)N2)[C@H](C(=O)Nc2nc3ccccc3s2)[C@H]2C(=O)O[C@H](c3ccccc3)[C@H](c3ccccc3)N2[C@@H]1c1ccc(OCCO)cc1`, the z-score in experiment [1] was 1.1; in experiment [2], 1.12 (inactive); in experiment [3], 0.365 (inactive); in [5] it was 3.99 (inactive); in experiment [6] it was 1.27 (inactive); in experiment [7], 0.426 (inactive). In addition, the z-score is -0.221 (inactive) in [8]; -0.271 in experiment [9]; -0.245 in [12]; 0.217 (inactive) in [13]; 0.287 (inactive) in experiment [14]; 0.68 (inactive) in experiment [15]. Further, the composite z-score in [4] was -0.396 (inactive); in experiment [10], 0.013; in experiment [11], -0.165 (inactive); with XIP peptide (Xip251-270), -0.913.

As for `COCCOC(=O)N1C(=O)[C@@]2(c3cc(C#Cc4ccc(OC)cc4)ccc31)[C@H](C(=O)N1CCCCCCC1)[C@H]1C(=O)O[C@H](c3ccccc3)[C@H](c3ccccc3)N1[C@@H]2c1ccccc1OCCO`, the z-score in experiment [1] is -0.107; in experiment [2] it was 1.88 (inactive); in experiment [3], -0.0216 (inactive); in [5], 2.36 (inactive); in experiment [6] it was 3.2 (inactive); in experiment [7], -0.609 (inactive). The z-score in [8] is -0.399 (inactive); in experiment [9] it was -0.429; in [12], -2.15; in [13], 4.81 (inactive); in [14] it was -0.0224 (inactive); in experiment [15], 0.504 (inactive). Besides, the composite z-score in [4] was -0.267 (inactive); in experiment [10], 0.89; in experiment [11], 1.65 (inactive); with XIP peptide (Xip251-270) it was 0.728.
